Laboratory results taken from PubChem BioAssay.
Activity calls are given as the source filed them. How the calls were made is not given here.

These molecules were tested against Pantothenate synthetase (Mycobacterium tuberculosis (strain ATCC 25618 / H37Rv)) (UniProt P9WIL5) (assay: Recombinant Mtb pantothenate synthetase (PanC) inhibitors, coupled enzyme, confirmatory (AID 375;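 further: 0% = full reaction with vehicle and 100% = no enzyme background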)). Conditions: coupled enzyme assay; at 10 µM, hits give high values.
Chain of Pantothenate synthetase (Mycobacterium tuberculosis (strain ATCC 25618 / H37Rv)) (P9WIL5 whole entry, looked up): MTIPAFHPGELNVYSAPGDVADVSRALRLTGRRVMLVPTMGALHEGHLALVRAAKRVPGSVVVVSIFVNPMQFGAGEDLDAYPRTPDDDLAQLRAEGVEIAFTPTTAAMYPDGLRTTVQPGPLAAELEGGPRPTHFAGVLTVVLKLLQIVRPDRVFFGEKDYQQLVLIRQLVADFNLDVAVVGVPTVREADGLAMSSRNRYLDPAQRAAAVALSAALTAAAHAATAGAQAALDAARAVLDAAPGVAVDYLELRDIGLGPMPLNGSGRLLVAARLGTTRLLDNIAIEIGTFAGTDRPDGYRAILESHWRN

SMILES | inhibition
CCC(C)(C)n1nnnc1C(c1cc2cc(C)ccc2[nH]c1=O)N1CCCC1 (stereo not given) | 8% (inactive)
CCCC(=O)Nc1cccc(NC(=O)CN2CCN(c3ccccc3OC)CC2)c1 | 0% (inactive)
Fc1ccccc1-c1nc(-c2ccccc2)no1 | 5% (inactive)
Nc1c(N2CCCCC2)c(=O)[nH]c(=O)n1-c1ccccc1 | 0% (inactive)
CCC1(C(=O)OC)NC(c2cccc(F)c2)C2C(=O)N(C)C(=O)C21 (stereo not given) | 3% (inactive)
O=C1N2c3ccccc3CCc3cccc(c32)C1(O)C(F)(F)F (stereo not given) | 0% (inactive)
CCOc1ccccc1N1CCN(c2nc(N)c(C#N)c(CC#N)c2C#N)CC1 | 0% (inactive)
O=C1C(Cl)=C(NCC2CCCO2)C(=O)N1CCc1ccccc1 (stereo not given) | 0% (inactive)
CC(C)c1cc(C(=O)Nc2cccnc2)no1 | 3% (inactive)
Cc1ccc(C(=O)CC2(O)C(=O)N(C)c3ccc(Br)cc32)c(C)c1 (stereo not given) | 0% (inactive)
CCC(C(=O)NC(C)CCc1ccco1)n1nc(C)n2c(cc3occc32)c1=O (stereo not given) | 0% (inactive)
O=C(O)c1cc(=O)c2c(OCC(O)COc3cccc4oc(C(=O)O)cc(=O)c34)cccc2o1 | 1% (inactive)
Cc1cccc(C)c1NC(=O)N1CCN(C2CCCCC2)CC1 | 0% (inactive)
COc1ccccc1NC(=O)CC(NCc1ccccc1)C(=O)O (stereo not given) | 5% (inactive)
O=C(CN1CCN(c2nc(-c3ccc(Cl)cc3)cs2)CC1)NCc1ccco1 | 4% (inactive)
C[C@]12CC[C@@H]3c4ccc(OS(=O)(=O)O)cc4CC[C@H]3[C@@H]1CCC2=O | 0% (inactive)
CC1(C(=O)NC2CCCCC2)CCC(=O)N1Cc1cccs1 (stereo not given) | 0% (inactive)
Cc1cc(Nc2ccccc2F)n2ncnc2n1 | 0% (inactive)
Nc1nonc1-c1noc(CCCCCN2C(=O)c3ccccc3C2=O)n1 | 4% (inactive)
Cc1c(O)c(CN2CCCC(C)C2)cc2c3c(c(=O)oc12)CCC3 (stereo not given) | 9% (inactive)

SMILES | inhibition
O=C(O)CC(NC(=O)c1ccccc1NC(=O)c1ccccc1)C(=O)O (stereo not given) | 0% (inactive)
Cc1nnc(SCC(=O)N2CC(=O)Nc3ccccc32)n1-c1ccccc1 | 2% (inactive)
C=C(C)c1cccc(C(C)(C)NC(=O)Nc2ncccn2)c1 | 0% (inactive)
Cc1cccc(CC2CC(=O)N(c3ccccc3)C2=O)c1 (stereo not given) | 0% (inactive)
COCCNC(=O)C1CCCN(c2ncccn2)C1 (stereo not given) | 0% (inactive)
COc1ccc(C(=O)Cn2c(N3CCCCC3)nc3c2c(=O)n(C)c(=O)n3C)cc1OC | 6% (inactive)
Cc1ccc(Cn2nnc(C(=O)Nc3cccc(C)c3C)c2N)cc1 | 5% (inactive)
CCCNC(=O)c1ccccc1C(=O)NCCC | 0% (inactive)
Cc1cc(C)n2nc(SCC(=O)N(C)Cc3ccccc3)nc2n1 | 3% (inactive)
Cc1ccc(SC(C)c2nc(-c3ccccc3)no2)cc1 (stereo not given) | 0% (inactive)
CCOC(=O)C(NCc1ccccc1OC)(NC(C)=O)C(F)(F)F (stereo not given) | 0% (inactive)
CCn1nnc(NC(=O)c2ccccc2Br)n1 | 0% (inactive)
COc1ccc(NC(=O)Nc2ccc(C)cc2OC(F)F)cc1OC | 3% (inactive)
COC(=O)Nc1sc2c(c1C(=O)N1CCOCC1)CCC(C)C2 (stereo not given) | 0% (inactive)
O=S(=O)(NCc1ccccn1)c1ccc2c(c1)OCCO2 | 0% (inactive)
CCC(C)NC(=O)C1CCCN(S(=O)(=O)c2ccc(-n3cnnn3)cc2)C1 (stereo not given) | 0% (inactive)
c1cc2c(cc1C1CCCN1)OCCCO2 (stereo not given) | 2% (inactive)
O=C(OCCCN1C(=O)c2ccccc2C1=O)c1ccco1 | 2% (inactive)
COC(=O)C(O)(CC(=O)c1ccc(OC)cc1)C(F)(F)F (stereo not given) | 0% (inactive)
Cc1c(C#N)c(N)c(C(=O)c2ccccc2)n1Cc1ccccc1 | 0% (inactive)
